PubChem BioAssay (NCATS)
Values joined by “and” are separate entries in the source; they are usually repeats but may differ in a detail not shown here. Equal entries are not always repeated. Inconclusive results are not listed. Where a structure was tested more than once in an assay, its records may differ in their call. Active and inactive are the calls of the source. Calls come from the whole dose curve.

Target: Cytochrome P450 1A2 (Homo sapiens) (UniProt P05177)
Experiment: p450-cyp1a2 (AID 410);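 for activity change, negative = inhibition: -100% = full effect of reference inhibitor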
Conditions: recombinant CYP1A2, luciferin-ME demethylation, luminescence; series mostly up to 57 µM; activity change, negative = inhibition: at the top concentration
Procedure, shortened: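 Luminescent demethylation readout: Luciferin-ME (100uM, equal to Km) turned over by 20nM CYP1A2 for 60 min at room temperature after NADPH regeneration addition, following 10 min compound preincubation. Normalization used 57 uM furafylline as full inhibition.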
Potency is the fitted concentration of half-maximal effect.

Sequence of Cytochrome P450 1A2 (Homo sapiens) (P05177 whole entry, looked up): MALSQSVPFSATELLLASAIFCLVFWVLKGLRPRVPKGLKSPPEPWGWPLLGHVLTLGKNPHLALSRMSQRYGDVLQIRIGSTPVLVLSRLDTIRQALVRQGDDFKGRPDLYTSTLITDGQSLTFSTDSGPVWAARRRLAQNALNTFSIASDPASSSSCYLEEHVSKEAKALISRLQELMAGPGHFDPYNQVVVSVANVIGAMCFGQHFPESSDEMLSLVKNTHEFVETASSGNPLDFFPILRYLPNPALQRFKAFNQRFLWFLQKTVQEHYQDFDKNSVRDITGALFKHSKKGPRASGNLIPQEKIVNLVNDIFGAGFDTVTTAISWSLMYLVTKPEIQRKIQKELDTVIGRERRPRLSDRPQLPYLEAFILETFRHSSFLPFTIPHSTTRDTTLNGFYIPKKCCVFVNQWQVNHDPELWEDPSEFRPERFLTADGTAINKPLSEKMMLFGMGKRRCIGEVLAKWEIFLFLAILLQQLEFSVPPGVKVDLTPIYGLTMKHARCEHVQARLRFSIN

| Structure (SMILES) | Potency | activity change, negative = inhibition |
| --- | --- | --- |
| C[C@@](N)(C(=O)O)c1ccc(C(=O)O)cc1 | inactive |  |
| N[C@H](C(=O)O)c1nn[nH]n1 |  | 1% (inactive) |
| N[C@H](C(=O)O)[C@@H]1C[C@@H]1C(=O)O | inactive |  |
| CNCC[C@H](Oc1ccccc1OC)c1ccccc1 | 12.6 µM (active) and 10 µM (active) and 15.8 µM (active) |  |
| C[C@H](N=C(NC#N)Nc1ccncc1)C(C)(C)C | 15.8 µM (active) and inactive |  |
| CC[C@](N)(CCC(=O)O)C(=O)O | 20 µM (active) |  |
| CC(N)=NCCCC[C@H](N)C(=O)O | inactive and 39.8 µM (active) |  |
| C[C@@H](CCc1ccc(O)cc1)NCCc1ccc(O)c(O)c1 | inactive |  |
| CC(C)[C@@H]1[C@H]2CC[C@H](C2)[C@H]1N | inactive and 31.6 µM (active) |  |
| N[C@H](C(=O)O)c1ccc(C(=O)O)cc1 |  | -19% (inactive) |
| C[C@@H]1C[C@@H]2[C@H]3CCC4=CC(=O)C=C[C@]4(C)[C@]3(F)[C@@H](O)C[C@@]2(C)[C@@]1(O)C(=O)CO | inactive |  |
| C=C[C@@]1(C)CC(=O)[C@@]2(O)[C@@]3(C)[C@@H](O)CCC(C)(C)[C@@H]3[C@H](O)[C@H](OC(C)=O)[C@@]2(C)O1 | 31.6 µM (active) |  |
| N[C@H](CCC(=O)N[C@H](CSN=O)C(=O)NCC(=O)O)C(=O)O |  | -8.9% (inactive) |
| c1ccc2oc(C3=NCCN3)cc2c1 | 5.01 µM (active) |  |
| CC(C)(C)NC[C@H](O)COc1cccc2[nH]c(=O)[nH]c12 |  | -2.9% (inactive) |
| CCC(=O)N[C@@H]1Cc2ccccc2[C@@H](c2ccccc2)C1 | 15.8 µM (active) |  |
| S=C(S)O[C@@H]1C[C@@H]2C[C@H]1[C@@H]1CCC[C@H]21 | inactive |  |
